According to the supplement of paper PMC8975748:
Where a name gives a salt, the structure may show the parent alone.

test system: Saccharomyces cerevisiae BY4741 SeMeCo community; assay: z-score of subpopulation abundance vs DMSO median, subpopulation auxotrophic for HM; higher = larger share of this subpopulation than in DMSO controls; settings: 10 µM; 24 h; SM minimal medium; subpopulation (auxotrophy): HM
Method: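 Fluorescent four-plasmid SeMeCo (self-establishing metabolically cooperating S. cerevisiae BY4741 community; plasmids pH-mRuby2, pL-mWasabi, pU-eCFP, pM-TagRFP657) was grown 24 h in minimal SM medium with each Selleck FDA-approved drug at 10 µM in 384-well plates. Cells were fixed and imaged by high-content confocal microscopy. For each auxotrophic subpopulation (and the prototroph), a z-score gives the deviation from the DMSO vehicle-control population median.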

**Q.** How did the “z-score of subpopulation abundance” value turn out when `CN(Cc1ccc(C(C)(C)C)cc1)Cc1cccc2ccccc12` [Butenafine HCl] was run?
**A.** Its value is -1.43.

**Q.** With `C[n+]1ccccc1/C=N/O` [Pralidoxime chloride] as the compound, how does the “z-score of subpopulation abundance” value read?
**A.** The value was -0.08.

**Q.** For `COc1nc2ccc(Br)cc2cc1[C@@H](c1ccccc1)[C@@](O)(CCN(C)C)c1cccc2ccccc12` [Bedaquiline fumarate], which “z-score of subpopulation abundance” value is on record?
**A.** The value was 0.33.

**Q.** For `CN(C)CCC=C1c2ccccc2C=Cc2ccccc21` [Cyclobenzaprine HCl], which “z-score of subpopulation abundance” value is on record?
**A.** Its value is -0.88.

**Q.** Which “z-score of subpopulation abundance” value does the source give for `CN(C)CCCC1(c2ccc(F)cc2)OCc2cc(C#N)ccc21` (stereo not given) [Citalopram HBr] here?
**A.** The value was -0.81.

**Q.** With `CO/N=C(\C(=O)N[C@@H]1C(=O)N2C(C(=O)[O-])=C(C[n+]3cccc4c3CCC4)CS[C@H]12)c1csc(N)n1` [Cefpirome sulfate] as the compound, how does the “z-score of subpopulation abundance” value read?
**A.** Its value is 0.31.

**Q.** Which “z-score of subpopulation abundance” value does the source give for `O=C(O)c1cc(=O)c2c(OCC(O)COc3cccc4oc(C(=O)O)cc(=O)c34)cccc2o1` [Disodium Cromoglycate] here?
**A.** Its value is -0.13.

**Q.** Which “z-score of subpopulation abundance” value does the source give for `Cc1c(OCC(F)(F)F)ccnc1C[S@@+]([O-])c1nc2ccccc2[nH]1` [Dexlansoprazole] here?
**A.** Its value is 0.

**Q.** `C#CCN[C@@H]1CCc2ccccc21` [Rasagiline Mesylate] was tested. Which “z-score of subpopulation abundance” value did it give?
**A.** Its value is -0.43.

**Q.** For `COC(=O)C1=C(C)NC(C)=C(C(=O)OCCN(C)Cc2ccccc2)C1c1cccc([N+](=O)[O-])c1` (stereo not given) [Nicardipine HCl], which “z-score of subpopulation abundance” value is on record?
**A.** Its value is 0.65.

**Q.** With `O=C(O[C@H]1CN2CCC1CC2)N1CCc2ccccc2[C@@H]1c1ccccc1` [Solifenacin succinate] as the compound, how does the “z-score of subpopulation abundance” value read?
**A.** Its value is 0.

**Q.** How did the “z-score of subpopulation abundance” value turn out when `CO/N=C(\C(=O)N[C@@H]1C(=O)N2C(C(=O)O)=CCS[C@H]12)c1csc(N)n1` [Ceftizoxime] was run?
**A.** Its value is -0.82.

**Q.** `CCOC(=O)OC(C)OC1=C(C(=O)Nc2ccccn2)N(C)S(=O)(=O)c2ccccc21` (stereo not given) [Ampiroxicam] was tested. Which “z-score of subpopulation abundance” value did it give?
**A.** Its value is -0.5.

**Q.** For `CC(=O)[C@@]1(O)CC[C@H]2[C@@H]3C[C@H](C)C4=CC(=O)CC[C@]4(C)[C@H]3CC[C@@]21C` [Medroxyprogesterone], which “z-score of subpopulation abundance” value is on record?
**A.** The value was -0.02.

**Q.** `CC(C(=O)O)c1ccc2c(c1)CC(=O)c1ccccc1S2` (stereo not given) [Zaltoprofen] was tested. Which “z-score of subpopulation abundance” value did it give?
**A.** Its value is 0.46.

**Q.** For `Clc1ccc(COC(Cn2ccnc2)c2ccc(Cl)cc2Cl)c(Cl)c1` (stereo not given) [Miconazole Nitrate], which “z-score of subpopulation abundance” value is on record?
**A.** Its value is 0.3.

**Q.** With `Cc1cccc(C)c1NC(=O)C1CCCCN1C` (stereo not given) [Mepivacaine HCl] as the compound, how does the “z-score of subpopulation abundance” value read?
**A.** Its value is -0.57.

**Q.** Which “z-score of subpopulation abundance” value does the source give for `Cc1ccccc1OCC(O)CO` (stereo not given) [Mephenesin] here?
**A.** The value was -0.48.

**Q.** For `CO/N=C(\C(=O)N[C@@H]1C(=O)N2C(C(=O)O)=C(COC(C)=O)CS[C@H]12)c1csc(N)n1` [Cefotaxime sodium], which “z-score of subpopulation abundance” value is on record?
**A.** Its value is -0.37.

**Q.** For `C#CCN(C)Cc1ccccc1` [Pargyline hydrochloride], which “z-score of subpopulation abundance” value is on record?
**A.** Its value is -0.95.

**Q.** Which “z-score of subpopulation abundance” value does the source give for `CN1CCN(c2c(F)cc3c(=O)c(C(=O)O)cn4c3c2OCN4C)CC1` [Marbofloxacin] here?
**A.** Its value is -0.43.

**Q.** How did the “z-score of subpopulation abundance” value turn out when `CCCN1CCCC[C@H]1C(=O)Nc1c(C)cccc1C` [Ropivacaine HCl] was run?
**A.** Its value is -0.41.

**Q.** How did the “z-score of subpopulation abundance” value turn out when `CO[C@@H]1[C@@H](OC(N)=O)[C@@H](O)[C@H](Oc2ccc3c(O)c(NC(=O)c4ccc(O)c(CC=C(C)C)c4)c(=O)oc3c2C)OC1(C)C` [Novobiocin Sodium] was run?
**A.** Its value is 1.59.

**Q.** With `CCOC(=O)c1ccc(O)cc1` [Ethylparaben] as the compound, how does the “z-score of subpopulation abundance” value read?
**A.** The value was -0.62.

**Q.** For `Nc1nc2c(ncn2COC(CO)CO)c(=O)[nH]1` [Ganciclovir], which “z-score of subpopulation abundance” value is on record?
**A.** Its value is -0.15.

**Q.** With `NCC[C@H](O)C(=O)N[C@@H]1C[C@H](N)[C@@H](O[C@H]2O[C@H](CN)[C@@H](O)[C@H](O)[C@H]2O)[C@H](O)[C@H]1O[C@H]1O[C@H](CO)[C@@H](O)[C@H](N)[C@H]1O` [Amikacin disulfate] as the compound, how does the “z-score of subpopulation abundance” value read?
**A.** Its value is -1.21.

**Q.** How did the “z-score of subpopulation abundance” value turn out when `C[C@H]1O[C@@H](O[C@H]2[C@@H](O)C[C@H](O[C@H]3[C@@H](O)C[C@H](O[C@H]4CC[C@@]5(C)[C@H](CC[C@@H]6[C@@H]5C[C@@H](O)[C@]5(C)[C@@H](C7=CC(=O)OC7)CC[C@]65O)C4)O[C@@H]3C)O[C@@H]2C)C[C@H](O)[C@@H]1O` [Digoxin] was run?
**A.** The value was -0.55.

**Q.** Which “z-score of subpopulation abundance” value does the source give for `CC(C)COCC(CN(Cc1ccccc1)c1ccccc1)N1CCCC1` (stereo not given) [Bepridil hydrochloride] here?
**A.** The value was 0.11.

**Q.** For `O=C(O)c1cc(/N=N/c2ccc(O)c(C(=O)O)c2)ccc1O` [Olsalazine Sodium], which “z-score of subpopulation abundance” value is on record?
**A.** Its value is -1.16.

**Q.** Which “z-score of subpopulation abundance” value does the source give for `C[C@@H](O)[C@H]1C(=O)N2C(C(=O)O)=C(SCCNC=N)C[C@H]12` [Imipenem] here?
**A.** Its value is 0.44.

**Q.** With `Cc1ncc([N+](=O)[O-])n1CC(O)CCl` (stereo not given) [Ornidazole] as the compound, how does the “z-score of subpopulation abundance” value read?
**A.** The value was 0.34.

**Q.** Which “z-score of subpopulation abundance” value does the source give for `CCCCCOc1ccc(-c2cc(-c3ccc(C(=O)N[C@H]4C[C@@H](O)[C@@H](O)NC(=O)[C@@H]5[C@@H](O)[C@@H](C)CN5C(=O)[C@H]([C@H](O)CC(N)=O)NC(=O)[C@H]([C@H](O)[C@@H](O)c5ccc(O)c(OS(=O)(=O)O)c5)NC(=O)[C@@H]5C[C@@H](O)CN5C(=O)[C@H]([C@@H](C)O)NC4=O)cc3)no2)cc1` [Micafungin Sodium] here?
**A.** Its value is 1.38.

**Q.** How did the “z-score of subpopulation abundance” value turn out when `CN(C)CCCN1c2ccccc2Sc2ccccc21` [Promazine hydrochloride] was run?
**A.** The value was -0.18.

**Q.** `OCc1ccc(Cl)cc1Cl` [2,4-dichlorobenzyl alcohol] was tested. Which “z-score of subpopulation abundance” value did it give?
**A.** The value was -0.64.

**Q.** For `CCCOc1ccc2c(c1)CC[C@@H]1[C@@H]2CC[C@]2(C)[C@@H](OC)CC[C@@H]12` [Promestriene], which “z-score of subpopulation abundance” value is on record?
**A.** The value was 0.25.

**Q.** `Cc1onc(-c2c(F)cccc2Cl)c1C(=O)N[C@@H]1C(=O)N2[C@@H]1SC(C)(C)[C@@H]2C(=O)O` [Flucloxacillin sodium] was tested. Which “z-score of subpopulation abundance” value did it give?
**A.** Its value is 0.12.

**Q.** For `CCC(=O)NS(=O)(=O)c1ccc(-c2c(-c3ccccc3)noc2C)cc1` [Parecoxib], which “z-score of subpopulation abundance” value is on record?
**A.** Its value is 0.95.

**Q.** Which “z-score of subpopulation abundance” value does the source give for `CC1(C)S[C@@H]2[C@H](NC(=O)[C@H](N)c3ccccc3)C(=O)N2[C@H]1C(=O)OCOC(=O)[C@@H]1N2C(=O)C[C@H]2S(=O)(=O)C1(C)C` [Sultamicillin] here?
**A.** The value was 0.78.

**Q.** How did the “z-score of subpopulation abundance” value turn out when `CC(=O)OC1CC2(C)C(CC(O)C3C4(C)CCC(O)C(C)C4CCC32C)C1=C(CCC=C(C)C)C(=O)O` (stereo not given) [Fusidine] was run?
**A.** Its value is 1.19.

**Q.** For `CCOC(=O)C1=C(COCCN)NC(C)=C(C(=O)OC)C1c1ccccc1Cl` (stereo not given) [Amlodipine], which “z-score of subpopulation abundance” value is on record?
**A.** The value was 4.86.
